A selection: hits, their analogues and other compounds. The true share with any hit is near 3%.
TRPM1 prom inh – inhibitors of MITF-driven TRPM1 promoter in melanoma cells | inhibition, % at 12.5 µM | SK-MEL-5 TRPM1 promoter luciferase, 24 h | 330,000 compounds, 0.83% hits;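 active means mean inhibition across replicates of 60% or more, whatever share of single replicates reaches that level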
Peg3 promoter – inhibitors of Peg3 promoter; HeLa PEG-Prom luciferase reporter, luminescence, overnight; inhibition, % at 20 µM; 360,000 compounds, 1.7% hits; AID 588405;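 active means inhibition of at least 50% at 20 µM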
Shn3 inh set2 – Schnurri-3 reporter inhibition in Clone20 osteoblasts; AID 588674; inhibition, % at 12.5 µM; 360,000 compounds, 0.52% hits; Clone20 osteoblast Shn3 3'UTR firefly luciferase, 24 h;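 active means mean inhibition of at least 75% with every replicate also reaching 75%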;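 further: 0% = median of neutral control wells and 100% = pilot-screen positive control compound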
PAX8 reporter – lowers PAX8-driven luciferase in RMG-I cells; 360,000 compounds, 1.2% hits; AID 652154; inhibition, % at 12.6 µM; RMG-I TPO-luciferase reporter, SteadyGlo, 24 h;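 active means mean replicate inhibition at least 60% with every replicate also reaching 60%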;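 further: luciferase light reporting Pax8 driven TPO promoter activity; plate controls were median of neutral control wells for no effect and mitoxantrone controls for full effect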
EWS-Fli inh – blocks EWS/Fli oncoprotein-driven transcription | A673 NR0B1-luciferase reporter, viability-normalised | inhibition, % at 12.6 µM | 350,000 compounds, 0.67% hits | AID 651661;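 active means mean inhibition of at least 50% after viability correction, with every replicate also passing that limit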;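 further: firefly luciferase signal divided by Alamar Blue viability fluorescence both relative to DMSO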
ABHD5-PLIN5 inh – inhibitors of human ABHD5-perilipin-5 interaction. Q00G26+Q8WTS1. Split G. princeps luciferase complementation, luminescence, 4 h. inhibition, % at 4 µM. 360,000 compounds, 0.78% hits;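 active means inhibition above the mean inhibition across every tested compound plus 3 SD, cut at about 22% in these data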;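 further: 0% = DMSO only wells and the 100% control is not disclosed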
Target sequence (Q00G26 whole entry, looked up): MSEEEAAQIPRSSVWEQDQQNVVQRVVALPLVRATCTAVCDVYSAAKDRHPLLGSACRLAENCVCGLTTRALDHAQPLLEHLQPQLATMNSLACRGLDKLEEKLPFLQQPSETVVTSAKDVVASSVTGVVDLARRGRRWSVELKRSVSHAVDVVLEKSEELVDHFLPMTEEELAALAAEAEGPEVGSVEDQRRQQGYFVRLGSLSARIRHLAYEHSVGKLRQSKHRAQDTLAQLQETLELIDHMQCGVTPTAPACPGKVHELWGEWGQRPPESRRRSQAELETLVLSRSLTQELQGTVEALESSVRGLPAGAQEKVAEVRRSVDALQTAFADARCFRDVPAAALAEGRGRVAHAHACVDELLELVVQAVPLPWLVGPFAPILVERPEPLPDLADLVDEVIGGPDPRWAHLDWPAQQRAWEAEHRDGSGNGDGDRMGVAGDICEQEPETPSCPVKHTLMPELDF
Target sequence (Q8WTS1 whole entry, looked up): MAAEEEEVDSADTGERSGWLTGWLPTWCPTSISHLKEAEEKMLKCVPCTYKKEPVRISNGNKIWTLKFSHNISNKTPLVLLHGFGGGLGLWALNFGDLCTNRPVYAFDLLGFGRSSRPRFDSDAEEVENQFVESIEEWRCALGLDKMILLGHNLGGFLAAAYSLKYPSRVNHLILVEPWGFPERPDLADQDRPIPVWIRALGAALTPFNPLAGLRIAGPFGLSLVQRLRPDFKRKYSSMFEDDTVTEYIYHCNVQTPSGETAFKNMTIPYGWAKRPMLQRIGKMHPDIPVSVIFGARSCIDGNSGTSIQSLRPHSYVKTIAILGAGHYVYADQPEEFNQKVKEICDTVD
ABHD5 PLIN5 conf – ABHD5-PLIN5 interaction inhibition, confirmed. shares compounds with ABHD5-PLIN5 inh. inhibition, % at 4 µM. biochemical ABHD5-PLIN5 interaction, luminescence. 2,200 compounds, 67% hits; in the data active means inhibition above about 23%;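 further: 0% = DMSO vehicle wells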
HNF4 counter – counter-screen for ABHD5-PLIN5 inhibitors: HNF4 split-luciferase. shares compounds with ABHD5-PLIN5 inh. HNF4 dimerization, luminescence, biochemical. inhibition, % at 4 µM. 2,200 compounds, 77% hits. AID 651674;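 active means mean inhibition across replicate wells exceeding the computed hit threshold, cut at about 13% in these data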;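 further: light from luciferase halves that rejoin when HNF4 fusion proteins dimerize; 0% = DMSO only wells and the 100% control is not given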
The depositor's hits bear a star; . = not tested or not shown.

SMILES	TRPM1 prom inh	Peg3 promoter	Shn3 inh set2	PAX8 reporter	EWS-Fli inh	ABHD5-PLIN5 inh	ABHD5 PLIN5 conf	HNF4 counter
CC=Cc1ccc2n(c1=O)C[C@@H]1[C@@H](CO)[C@H](C(=O)N(C)C)[C@H]2N1CC1CCCCC1 (mixture of isomers)	.	.	.	.	18	.	.	.
O=C(O)COc1ccccc1/C=C1\C(=O)Nc2ccc(Br)cc21	19	1	-35	-21	5	34*	42*	44*
Cc1ccc(S(=O)(=O)N(C)C[C@H]2OCCCC[C@@H](C)Oc3ccc(NS(=O)(=O)c4ccc(F)cc4)cc3C(=O)N([C@H](C)CO)C[C@H]2C)cc1	.	.	.	60	32	.	.	.
CCOc1ccc(NC(=O)c2cc(OC)nc3ccccc23)cc1	11	-4	34	33	42	-7	.	.
CC1=NOC(=O)/C1=C\c1ccc(-c2cccc(Cl)c2)o1	76*	105*	81	.	.	51*	99*	106*
Cc1cccc2c1NC(=O)C2(c1ccc(O)cc1)c1ccc(O)cc1	22	27	-1	.	.	20	.	.
CCOC(=O)Nc1ccc(C(=O)/C=C/c2ccccc2)cc1	-21	-49	-28	-62	-32	42*	60*	44*
COC(=O)[C@@]1(Cc2ccccc2CN=[N+]=[N-])COC(c2ccc(OCCCO)cc2)=N1	.	.	.	9	8	.	.	.
CCCOc1ccccc1-n1sc2c(c1=S)-c1cc(OC)cc3c1N(C(=O)C3=O)C2(C)C	12	20	16	.	.	35*	78*	67*
Cc1ccc(NC(=O)c2cnccn2)c(Br)c1	-68	-238	-25	-74	-35	100*	2	1
CCN1CCN(CCNC(=O)c2ccc3c(c2)N(Cc2ccc(F)cc2)C(=O)/C(=C/c2ccccc2)S3)CC1	92*	103*	77	4	-13	24*	17	4
CCOC(=O)C1CCCN(C(=O)c2cc(Nc3ccc(OC)c(OC)c3)nc3ccccc23)C1 (stereo not given)	-11	-24	22	-10	.	29*	45*	2
CCc1ccc(/C=C/C(=O)c2cc(Br)ccc(=O)c2O)cc1	45	-12	14	.	.	30*	61*	46*
CCC(CC)C(=O)Nc1cccc(C(=O)NCc2ccco2)c1	2	6	-3	.	.	25*	25*	31*
CC(C)C#Cc1ccc2c(c1)O[C@H](CN(C)C)[C@H](C)CN([C@@H](C)CO)S2(=O)=O	.	.	.	-9	1	.	.	.
COc1ccc(/C=C/C(=O)c2cc3cccc(OC)c3oc2=O)cc1	8	-1	-4	9	-34	37*	64*	53*
O=C1CC(c2ccc(Cl)cc2)CC(=O)C1CS(=O)(=O)c1ccccc1 (stereo not given)	-2	6	8	5	5	25*	43*	83*
C[C@H]1CN([C@@H](C)CO)C(=O)c2cc(/C=C/c3ccccc3)cnc2O[C@@H]1CN(C)Cc1cccnc1	.	.	.	.	-15	.	.	.
c1cncc(Nc2c3ccccc3nc3ccccc23)c1	5	28	6	23	15	1	.	.
Cc1ccc(O)c(C(=O)/C=C/c2ccc3c(c2)OCCCO3)c1	-65	-85	-31	-107	-12	32*	66*	45*
CC(C)N(C(C)C)S(=O)(=O)c1ccc(N2CCc3ccccc3C2)nc1	-66	-168	-44	-139	-81	39*	30*	26*
Cc1nnc(Sc2cc(NCCO)c([N+](=O)[O-])c3nonc23)s1	67*	31	34	30	1	50*	52*	114*
C[C@H](O)C#Cc1cnc2c(c1)C(=O)N([C@H](C)CO)C[C@@H](C)[C@H](CN(C)C(=O)c1ccc(F)cc1)O2	.	.	.	.	-12	.	.	.
O=C1CCCC(=O)C1CS(=O)(=O)c1ccccc1	1	12	-9	-15	-16	41*	46*	98*
C[C@@H]1CCCCO[C@H](CN(C)C(=O)Nc2ccc(F)cc2)[C@H](C)CN([C@@H](C)CO)C(=O)c2cc(NS(=O)(=O)c3cn(C)cn3)ccc2O1	.	.	.	-21	-18	.	.	.
SMILES	TRPM1 prom inh	Peg3 promoter	Shn3 inh set2	PAX8 reporter	EWS-Fli inh	ABHD5-PLIN5 inh	ABHD5 PLIN5 conf	HNF4 counter
O=S(=O)(NC1=NCCCCC1)c1ccc2sc(NS(=O)(=O)c3ccc4ccccc4c3)nc2c1	-11	14	.	38	14	47*	9	-35
COc1ccc(NC(=O)Nc2cccc3c2O[C@@H](CN(C)Cc2ccccc2)[C@H](C)CN([C@H](C)CO)C3=O)cc1	.	.	.	.	-13	.	.	.
CCOC(=O)c1cc2c(=O)n3cccc(C)c3nc2n(Cc2ccco2)c1=NC(=O)c1cccnc1	-7	-30	-6	.	.	24*	46*	58*
O=C(N/N=C/C(Br)=C/c1ccccc1)c1cc(-c2ccco2)[nH]n1	14	-12	63	59	12	25*	22*	72*
CO[C@@H]1CN(C)C(=O)c2cc(NC(=O)C3CC3)ccc2OC[C@@H](C)N(C(=O)Cc2ccccn2)C[C@@H]1C	.	.	.	0	-5	.	.	.
CC(=O)c1ccc(N2CCN(c3ccc(S(=O)(=O)NCCN(C)C)cc3[N+](=O)[O-])CC2)cc1	-17	10	22	10	16	3	.	.
NC(CO)c1csc(Nc2ccc(C(F)(F)F)cn2)n1 (stereo not given)	.	-18	-42	1	-3	-5	.	.
COCCCNC(=O)C[C@H]1C[C@H](C(=O)N2CCCCC2)[C@@]2(CCc3ccccc3)c3[nH]c4cc(-c5ccco5)ccc4c3CCN2C1=O	12	14	12	22	-7	28*	12	26*
CCOc1cc(CNCCCN2CCOCC2)cc(Br)c1OCc1ccccc1Cl	37	111*	86*	36	42	30*	10	17*
O=C(N[C@H]1C/C=C\C[C@H](CC(=O)N(CCO)Cc2ccccc2)C(=O)N[C@@H](c2ccccc2)COC1=O)OCC1c2ccccc2-c2ccccc21	-2	-7	38	.	.	0	.	.
CN(C)CCC(=O)N1C/C(=C/c2ccccc2)C(=O)/C(=C\c2ccccc2)C1	101*	109*	41	.	80*	96*	103*	106*
COCCCn1c(=NC(=O)c2ccccc2)c(C#N)cc2c(=O)n3cccc(C)c3nc21	-12	29	.	13	-7	6	.	.
C[C@@H]1CN([C@H](C)CO)C(=O)c2cc(NC(=O)CCC(F)(F)F)ccc2O[C@@H](C)CCCCO[C@H]1CN(C)C(=O)Nc1ccc2c(c1)OCO2	.	.	.	12	2	.	.	.
O=C(Nc1ccccc1)c1nnsc1S(=O)c1ccc(Cl)cc1 (stereo not given)	24	88*	70	.	.	34*	90*	106*
CCN(CC)CCOc1ccc(/C(=C(\Cl)c2ccccc2)c2ccccc2)cc1	-6	81*	-38	45	42	49*	76*	29*
COC(=O)N1CCc2c(sc(NC(=O)C3COc4ccccc4O3)c2C(N)=O)C1 (stereo not given)	-72	-241	-90	-49	-35	40*	1	8
COc1ccc(NC(=O)N(C)C[C@H]2Oc3c(NS(=O)(=O)c4ccc(OC)cc4)cccc3C(=O)N([C@H](C)CO)C[C@H]2C)cc1	.	.	.	-6	-2	.	.	.

Bioassay records (PubChem BioAssay)
